Our source for the growth values is PubChem BioAssay (NCI).

Test in all cases: NCI-60 one-dose screen, 48 h (100 = growth as untreated, 0 = no growth, -100 = all killed)
Conditions in all cases: 10 µM unless noted

The subject of assay [1] is SK-MEL-2 melanoma.
Assay [2] relates to EKVX NSCLC.
The test system of assay [3] is SN12C renal.
In assay [4] the test system is UO-31 renal.
Assay [5] concerns TK-10 renal.
Assay [6] deals with CAKI-1 renal.
For assay [7], the system named is A498 renal.
The subject of assay [8] is HL-60(TB) leukemia.
Assay [9] relates to CCRF-CEM leukemia.
Assay [10] relates to ACHN renal.

Values joined by “and” are separate entries in the source; they are usually repeats but may differ in a detail not shown here. Equal entries are not always repeated. About 83,000 compounds went through this panel and 20% of them were active in at least one assay; those are over-represented in the sample as a whole.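 In brief: 96-well plates, 48 h treatment, single concentration, percent growth endpoint.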 Active and inactive are the calls of the source. The calls were made as follows: active = growth percent below 10; inactive = the rest.

As for `COc1cc2c(cc1OC)-c1c3c(cc4c1[C@@H](C2)N(C)CC4)OCO3`, the growth in assay [1] was 87.9% (inactive); in [2], 66.7% (inactive); in assay [3] it was 43.8% (inactive); in assay [4], 9.51% (active); in [5], 67.3% (inactive); in assay [6] it was 46.9% (inactive). For the same compound, the growth in [7] is 57% (inactive); in assay [8], 32.5% (inactive); in [9] it was 42.1% (inactive).

As to `O=[P+](O)c1cccnc1`, the growth in assay [1] was 106% (inactive); in assay [2] it was 101% (inactive); in [3], 102% (inactive); in assay [4], 91.5% (inactive); in [5], 103% (inactive); in [10], 110% (inactive). In addition, the growth is 102% (inactive) in [6], 111% (inactive) in assay [7], 107% (inactive) in assay [8] and 98.3% (inactive) in assay [9].

As for `N#CCCc1ccccc1`, the growth is 121% (inactive) in [1]; 103% (inactive) in [2]; 103% (inactive) in assay [3]; 85% (inactive) in assay [4]; 113% (inactive) in assay [5]; 98.4% (inactive) in assay [10]. For the same compound, the growth is 98.2% (inactive) in assay [6], 103% (inactive) in [8] and 96.2% (inactive) in [9].

Turning to `Oc1cc(Cl)ccc1Oc1ccc(Cl)cc1Cl`, the growth in [1] is 16.6% (inactive); in [2] it was 42.7% (inactive); in assay [3], 10.9% (inactive); in assay [4], -0.646% (active); in assay [5], 102% (inactive); in assay [6], 90.5% (inactive). Besides, the growth in [7] is 103% (inactive); in assay [8], -24.9% (active); in [9], 24.8% (inactive).

On to `CCCCCCCCCCCCCCCC[N+](C)(C)Cc1ccccc1`, for which the growth was 25.2% (inactive) and -69% (active) in assay [1]; 15.8% (inactive) and -27.6% (active) in assay [2]; 5.04% (active) and -76.7% (active) in [3]; 54.3% (inactive) and 51% (inactive) in [4]; 8.74% (active) and -73.5% (active) in [5]; 55.1% (inactive) and 23.4% (inactive) in assay [10]. For the same compound, the growth is 84.4% (inactive) and 50.6% (inactive) in assay [6]; 36.2% (inactive) and 38.2% (inactive) in [7]; -28.8% (active) and -47.8% (active) in [8]; -22% (active) and -30.1% (active) in [9].

On to `CC[CH2][Sn]([Cl])([Cl])[CH2]CC.Oc1ccccc1C=NCCN=Cc1ccccc1O`, for which the growth in assay [1] was 34.1% (inactive) and 13.1% (inactive); in assay [2], 85.2% (inactive) and 75.2% (inactive); in assay [3], 52.2% (inactive) and 58.8% (inactive); in assay [4] it was 53.9% (inactive) and 32.8% (inactive); in assay [5], 17.6% (inactive) and -44.9% (active); in assay [6], 50.4% (inactive) and 33.6% (inactive). Moreover, the growth was 7.69% (active) and -34% (active) in [7]; 7.92% (active) and 64.9% (inactive) in assay [8]; 2.05% (active) and 0.18% (active) in assay [9].

On to `CN1C2CCC1[C@@H](COC(=O)c1ccccc1)[C@@H](O)C2` (stereo partly drawn), for which the growth was 104% (inactive) in assay [1]; 104% (inactive) in assay [2]; 105% (inactive) in assay [3]; 91.8% (inactive) in [4]; 131% (inactive) in [5]; 105% (inactive) in [10]. For the same compound, the growth in [6] was 122% (inactive); in [7], 144% (inactive); in [8] it was 81.7% (inactive); in assay [9], 94.3% (inactive).

As to `COC1C(O)CC(OC2CC(Oc3cc4cc5c(c(O)c4c(O)c3C)C(=O)[C@@H](OC3CC(OC4CC(OC6CC(C)(O)C(OC(C)=O)C(C)O6)C(O)C(C)O4)C(O)C(C)O3)[C@H]([C@H](OC)C(=O)[C@@H](O)[C@@H](C)O)C5)OC(C)C2OC(C)=O)OC1C` (stereo partly drawn), the growth in assay [1] was -42.1% (active); in assay [2] it was -12.7% (active); in assay [3], 7.02% (active); in assay [4], -12.5% (active); in assay [5], 2.86% (active); in assay [10], 2.04% (active). In addition, the growth is -25.9% (active) in assay [6], -23.8% (active) in [8] and -8.99% (active) in assay [9].

Consider `CCCC[C@H]1C(=O)O[C@H](C)[C@H](NC(=O)c2cccc(NC=O)c2O)C(=O)O[C@@H](C)[C@@H]1OC(=O)CC(C)C`, for which the growth was 93.4% (inactive) in assay [1]; 57.7% (inactive) in assay [2]; 59.6% (inactive) in [3]; 57.3% (inactive) in assay [4]; 49.8% (inactive) in assay [5]; 56.6% (inactive) in assay [10]. The figures for the growth in assay [6], in assay [8] and in assay [9] were 34.5% (inactive), 37% (inactive) and 28.7% (inactive), respectively.

For `CC[C@H](C)[C@H](NC(=O)c1cnccn1)C(=O)N(C)[C@H](C[C@@H](OC(C)=O)c1nc(C(=O)N[C@@H](Cc2ccccc2)C[C@H](C)C(=O)OC)cs1)C(C)C`, the growth is 31.3% (inactive) in [1]; 43.9% (inactive) in assay [2]; 43.6% (inactive) in assay [3]; 40.7% (inactive) in assay [4]; 48.2% (inactive) in [5]; 29.4% (inactive) in assay [6]. The growth in assay [7] is -7.33% (active); in assay [8], -43.7% (active); in assay [9], 12% (inactive).

For the compound `C/C(=C\c1ccn(-c2ccc(N)cc2F)n1)[C@@H]1C[C@@H]2O[C@]2(C)CCC[C@H](C)[C@H](O)[C@@H](C)C(=O)C(C)(C)[C@@H](O)CC(=O)O1`, the growth in assay [1] was 13.5% (inactive); in assay [2], 46.7% (inactive); in assay [3] it was 29.3% (inactive); in [4], 29.1% (inactive); in assay [5], 48.3% (inactive); in [10] it was 38.9% (inactive). Besides, the growth is 41.4% (inactive) in [6], 0.324% (active) in assay [7], 3.32% (active) in assay [8] and 12.9% (inactive) in assay [9].

With `Cc1cc(NC(=O)NCCCOc2ccc(N3C(N)=NC(N)=NC3(C)C)cc2Cl)ccc1S(=O)(=O)F`, the growth in [1] is 42.2% (inactive); in assay [2], 43% (inactive); in assay [3] it was 27.8% (inactive); in assay [4], 94.9% (inactive); in [5], 46.5% (inactive); in assay [10] it was 72.6% (inactive). Besides, the growth in assay [6] was 107% (inactive); in assay [7] it was 94.6% (inactive); in assay [8], 29.1% (inactive); in assay [9] it was 32.4% (inactive).
